Screening data (PubChem)
The sample as a whole holds a higher share of hits than the screen did.
NOMO-1 viab: NOMO-1 AML cell viability reduction, primary screen, STK33 inhibitor project, CellTiter-Glo luminescence | NOMO-1 AML viability, 72 h | inhibition, % (no concentration beside the values) | 7.5% of 37,000 active; in the data active = inhibition above about 80%; inconclusive = no clear call, values can overlap the other calls
YB-1 expr inh: inhibitors of YB-1 gene expression, primary screen, cell-based, fluorescence; U2OS, qRT-PCR YB-1 vs CDIP delta delta Cp, 16 h; stronger effect = higher value; zero = DMSO, each unit about twofold; delta delta Cp (YB-1 minus CDIP) (concentration not given with the values); 0.37% of 30,000 active;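 active = delta delta Cp rounded down to an integer at or above 3, about 3 SD of DMSO wells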;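 also: higher means less YB-1 transcript or more CDIP transcript relative to DMSO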
MITF inh: inhibitors of MITF, primary screen, MITF inhibitor project, cell-based, luminescence. TRPM1 promoter luciferase, 24 h. inhibition, % (test concentration not listed). 0.28% of 37,000 active; in the data active = inhibition above about 85%; inconclusive = no clear call, values can overlap the other calls; inactive = below about 68%;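 also: human melanocyte line stably carrying TRPM1 promoter luciferase reporter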
ROS inducer: ROS inducers in U2OS cancer cells, primary screen, cell-based, H2DCF-DA fluorescence | 2% of 46,000 active | U2OS ROS induction | ROS induction (% of piperlongumine), % at 10 µM; in the data active = ROS induction above about 79%, passing the limit was not always enough; inconclusive = no clear call, values can overlap the other calls
PD-1 reverse act: activators reversing PD-1 mediated T-cell inhibition, primary screen, luminescence, primary human CD4 T cells, PD-L1 beads; 29,000 tested, under 10 active; activation, % (test concentration not listed); CellTiter-Glo 96 h; call rule not given here
Of the large screens only hits and unclear results are named; the others gave an inactive call.

CC(=O)Oc1c(I)c(=O)n(C)c2ccccc12	NOMO-1 viab 121
Cc1cc(S(=O)(=O)NCC(=O)O)ccc1Cl	none (no result: YB-1 expr inh)
C=C1C(=O)O[C@H]2C[C@@H](C)[C@@H]3CCC(=O)[C@@]3(C)C[C@H]12	NOMO-1 viab 117
O=C(N/N=C/c1ccc(O)c2ccccc12)c1ccccn1	none (no result: NOMO-1 viab, MITF inh, PD-1 reverse act)
C[C@@H]1O[C@@H](O[C@H]2[C@H](O)[C@@H](O[C@@H]3O[C@H](CO)[C@@H](O)[C@H](O[C@@H]4O[C@H](CO)[C@@H](O)[C@H](O)[C@H]4O)[C@H]3O)[C@H](O[C@H]3CC[C@@]4(C)C(=CC[C@@H]5C4CC[C@@]4(C)C5C[C@@H]5O[C@]6(CC[C@@](C)(CO[C@@H]7O[C@H](CO)[C@@H](O)[C@H](O)[C@H]7O)O6)[C@@H](C)[C@@H]54)C3)O[C@@H]2CO)[C@H](O)[C@H](O)[C@H]1O (some centres not stated)	NOMO-1 viab 120.3
C/C=C(/C)C(=O)O[C@H]1C[C@@](C)(O)C(=O)[C@@H](OC(=O)/C(C)=C\C)[C@@]2(C)CC[C@@](O)(C(C)C)[C@H]12	none
O/N=C/c1c(F)cccc1F	none
Cc1nnc(SCC(=O)Nc2ccc(Br)cc2Cl)s1	none (no result: YB-1 expr inh, ROS inducer, PD-1 reverse act)
C[C@@H]1CCCCO[C@H](CN(C)Cc2ccc(Cl)c(Cl)c2)[C@@H](C)CN([C@H](C)CO)C(=O)c2cc(NC(=O)CCCCCC(=O)Nc3ccccc3N)ccc2O1	NOMO-1 viab 125.7
CC(=O)OCC1(C)CC2[C@]3(CO[C@@]24CCC2[C@@]5(C)CC[C@H](O[C@@H]6OC[C@@H](O)[C@H](O)[C@H]6O)[C@@](C)(CO)C5CC[C@@]2(C)[C@]4(C)C[C@H]3O)[C@@H](O)C1 (some centres not stated)	NOMO-1 viab 123
CCOc1ccc(S(=O)(=O)NCc2ccccc2)cc1-c1nc2c(C(C)(C)C)nn(C)c2c(=O)[nH]1	NOMO-1 viab 127.0, ROS inducer 201.4
C=C1C(=O)O[C@H]2C1[C@H](OC(=O)/C(C)=C/CO)C/C(C)=C\CC[C@@]1(CO)OC21 (some centres not stated)	NOMO-1 viab 93.2
COc1ccc(C2CC(=O)c3c(O)cc(O[C@@H]4O[C@H](CO[C@@H]5O[C@@H](C)[C@H](O)[C@@H](O)[C@H]5O)[C@@H](O)[C@H](O)[C@H]4O)cc3O2)cc1 (some centres not stated)	none
C[C@H]1CN([C@@H](C)CO)C(=O)c2cc(NC(=O)CCCCCC(=O)Nc3ccccc3N)ccc2O[C@@H]1CN(C)Cc1ccncc1	none
C[C@@H]1CN([C@@H](C)CO)C(=O)c2cc(NC(=O)Cc3cn(C)c4ccccc34)ccc2O[C@@H]1CN(C)C(=O)Nc1cccc2ccccc12	NOMO-1 viab 125
Cc1ccc(S(=O)(=O)N2CCN(S(=O)(=O)c3ccc(C)cc3)C2)cc1	none (no result: NOMO-1 viab, YB-1 expr inh, MITF inh, PD-1 reverse act)
C[C@@H]1O[C@@H](O[C@H]2[C@H](O[C@H]3[C@H](O)[C@@H](C(=O)O)O[C@@H](O[C@H]4CC[C@@]5(C)C(CC[C@]6(C)C5CC[C@]57OC[C@@]8(CCC(C)(C)CC85)[C@H](O)C[C@]76C)C4(C)C)[C@@H]3O[C@@H]3O[C@H](CO)[C@@H](O[C@@H]4OC[C@@H](O)[C@H](O)[C@H]4O)[C@H](O)[C@H]3O)O[C@H](CO)[C@H](O)[C@@H]2O)[C@H](O)[C@H](O)[C@H]1O (some centres not stated)	none
Cc1noc(C)c1NC(=O)Nc1ccc2c(c1)CC(=O)N([C@@H](C)CO)C[C@H](C)[C@H](CN(C)Cc1ccc(-c3ccccc3)cc1)O2	NOMO-1 viab 99
N=C1S/C(=C/c2ccccc2)C(=O)N1c1nonc1N	none
Cc1noc(C)c1NC(=O)Nc1ccc2c(c1)CC(=O)N([C@H](C)CO)C[C@@H](C)[C@@H](CN(C)Cc1ccc(Oc3ccccc3)cc1)O2	none
C/C=C(/C)C(=O)O[C@H]1[C@H](OC(=O)/C=C/c2ccccc2)[C@@]23C(CC1(C)C)[C@]1(CCC4[C@@]5(C)CC[C@H](O[C@@H]6O[C@H](C(=O)O)[C@@H](O)[C@H](O[C@@H]7O[C@H](CO)[C@H](O)[C@H](O)[C@H]7O[C@@H]7O[C@@H](C)[C@H](O)[C@@H](O)[C@H]7O[C@@H]7OC[C@](O)(CO)[C@H]7O)[C@H]6O[C@@H]6O[C@H](CO)[C@H](O)[C@H](O)[C@H]6O)C(C)(C)C5CC[C@@]4(C)[C@]1(C)C[C@H]2O)O[C@H]3O (some centres not stated)	NOMO-1 viab 120.3, MITF inh 90.4
O=C(Nc1ccc(N2CCCCC2)cc1)c1ccncc1	ROS inducer 87
Oc1ccc(-c2nc3cc4ccccc4cc3nc2-c2ccccc2)cc1	none (no result: NOMO-1 viab, YB-1 expr inh, MITF inh, PD-1 reverse act)
COc1ccc(N2C(=O)Cc3ccc(OC)cc3C2=O)cc1	NOMO-1 viab 120
C[C@@H]1CN([C@H](C)CO)C(=O)CCCn2nncc2CO[C@@H]1CN(C)C(=O)c1ccc2ccn(C)c2c1	none (no result: NOMO-1 viab, MITF inh, PD-1 reverse act)
COc1ccc([N+](=O)[O-])cc1NC(=O)C(C)N(c1ccc(C)cc1)S(C)(=O)=O (configuration not stated)	NOMO-1 viab 111.8 (no result: YB-1 expr inh)
C[C@H](CO)N1C[C@H](C)[C@@H](CN(C)Cc2ccc(C(=O)Nc3ccccc3N)cc2)Oc2c(NC(=O)Nc3ccccc3)cccc2C1=O	NOMO-1 viab 127
COc1ccc(-c2nc(SCc3ccc(OC)c([N+](=O)[O-])c3)n[nH]2)cc1	none (no result: YB-1 expr inh)
C[C@@H]1CCCCO[C@H](CN(C)CC2CCCCC2)[C@@H](C)CN([C@H](C)CO)C(=O)c2cc(NS(=O)(=O)c3ccc(F)cc3)ccc2O1	ROS inducer 98
